From PubChem BioAssay (Tox21)
Records with an inconclusive call do not appear. Where a call stands in place of a potency, no number is given. Active and inactive are the calls of the source. Calls come from the whole dose curve; as a rule, active = well fitted cell-killing curve with a large enough effect in the repeat runs; inconclusive = weak or mixed curves, or effect the other way; inactive = flat fitted curve, though single readings scatter.

Assay: Nuclear factor erythroid 2-related factor 2/antioxidant responsive element (Nrf2/ARE) small molecule agonists: qHTS cell viability counter screen in human keratinocytes (AID 1919968); note: nearly all actives have a fitted effect of over 55% in size
Details: KeratinoSens HaCaT ARE cells viability, CellTiter-Fluor, 24 h; series mostly up to 92.4 µM
In short: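 Cytotoxicity was multiplexed with the Nrf2/ARE luciferase assay in the same wells. Stably transfected HaCaT keratinocytes were treated with test compounds for 23 h at 37 C. Cell viability was then measured by CellTiter-Fluor fluorescence.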
Potency is the fitted concentration of half-maximal effect.

**Q.** With `CC(C)(C)c1cc(CO)cc(C(C)(C)C)c1O` as the compound, how does the Potency read?
**A.** inactive

**Q.** Which Potency does the source give for `C[C@@H]1C[C@H]2O[C@@]3(O[C@@H]2C(C)(C)O)[C@H](O)[C@@]2(C)[C@@H]4CC[C@H]5C(C)(C)[C@@H](O[C@@H]6OC[C@@H](O)[C@H](O)[C@H]6O)CC[C@@]56C[C@@]46CC[C@]2(C)[C@@H]13` here?
**A.** inactive

**Q.** For `CCCCN1C(=O)[C@@H]([C@H](O)C2CCCCC2)NC(=O)C12CCN(Cc1ccc(Oc3ccc(C(=O)O)cc3)cc1)CC2`, which Potency is on record?
**A.** inactive

**Q.** With `CCOc1nc2cccc(C(=O)OC(C)OC(=O)OC3CCCCC3)c2n1Cc1ccc(-c2ccccc2-c2nn[nH]n2)cc1` (centres undefined) as the compound, how does the Potency read?
**A.** 48.5 µM (active)
